Experimental data from PubChem BioAssay (NCATS).
Unmarked numbers belong to inactive results. Calls follow the shape of the dose curve; as a rule, active = well fitted activation curve with a large enough effect; inconclusive = small, poorly fitted or top-dose-only effect; inactive = flat fitted curve, though single readings scatter.

Experiment: Cellular Toxicity (caspase-3) Mesangial (AID 660);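 also: combined caspase 3 and 7 activity read by Caspase-Glo luminescence; cells exposed to compound for 16 h before the caspase read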
Conditions: mesangial cells, normalized: DMSO 0%, 100 µM tamoxifen 100%; series mostly up to 91.7 µM; caspase-3 activation: at the top concentration
Text: NIH Chemical Genomics Center [NCGC]
NIH Molecular Libraries Screening Centers Network [MLSCN]
National Institutes of Environmental Health Sciences [NIEHS]
National Toxicology Program [NTP]
We have developed a 1536-well cell-based assay for quantitative high throughput screening (qHTS) against a number of cell lines to determine in vitro caspase 3/7 of small molecules. This particular assay uses the mesangial cell line which is derived from normal human renal glomeruli.
NCGC Assay Protocol Summary:
The Caspase-Glo 3/7 assay (Promega) is a homogeneous method to measure caspase-3 and caspase-7 activities in cultured cells. The quantitation of caspase 3/7 activity is based on the cleavage of a peptide-aminoluciferin substrate. After caspase cleaves the substrate the free aminoluciferin is liberated and serves as the substrate of luciferase, which generates the light. The luminescent signal is proportional to amount of caspase 3/7 activity present.
Using the Caspase-Glo 3/7 assay, the amount of caspase 3/7 activity was measured in the mesangial cell line with complete culture medium following compound treatment for 16 hours. The assay was performed in opaque white 1536-well plates. In the screen, tamoxifen and doxorubicin were used as positive controls. Library compounds were measured for their ability to cause the activation of caspase 3/7 in the cell line, as reflected by an increase in luminescence signal, in a concentration-dependent manner. Data were normalized to the controls for basal activity (DMSO only) and 100% stimulation (100 uM tamoxifen). AC50 values were determined from concentration-response data modeled with the standard Hill equation.
qHTS protocol for caspase 3/7 assay in mesangial cell line
[Step] [Parameter] [Value] [Description]
1. Reagent; 5 uL; 1000 mesangial cells/well
2. Time; 5 hr; 37 °C incubation
4. Controls; 23 nL; Tamoxifen 0.23 uM to 100 uM & doxorubicin 7.0 pM to 100 uM
5. Time; 16 hr; 37 °C incubation
6. Reagent; 5 uL; Caspase-Glo 3/7 reagent
7. Time; 20 min; Room Temperature
8. Detection; Luminescence; Viewlux plate reader
Keywords: caspase 3/7, apoptosis, mesangial cell line, luminescence, NTPHTS, NTPHTS_NCGC, NIEHS, EPA, DSSTox, MLSMR, MLSCN, NIH Roadmap, qHTS, NCGC

| Structure (SMILES) | caspase-3 activation [%] |
| --- | --- |
| Oc1ccc(Cl)cc1Cc1cc(Cl)ccc1O | 4.9 |
| CCOc1ccc(NC(C)=O)cc1 | 0.225 |
| CCCCC(CC)COC(=O)c1ccc(N(C)C)cc1 (stereo not given) | -0.763 |
| CCCN(CCC)S(=O)(=O)c1ccc(C(=O)O)cc1 | -0.79 |
| NCCNc1cccc2ccccc12 | 0.0418 |
| C/C=C/c1ccc(O)c(OC)c1 | -0.208 |
| COc1ccc(C(=O)c2ccccc2)c(O)c1 | 0.737 |
| Oc1c(Cl)cc(Cl)c(Cl)c1Cc1c(O)c(Cl)cc(Cl)c1Cl | 3.5 |
| COc1cc([C@H]2Oc3cc([C@H]4Oc5cc(O)cc(O)c5C(=O)[C@@H]4O)ccc3O[C@@H]2CO)ccc1O | -0.868 |
| OC[C@H]1O[C@@H]2O[C@H]3[C@H](O)[C@@H](O)[C@@H](O[C@H]4[C@H](O)[C@@H](O)[C@@H](O[C@H]5[C@H](O)[C@@H](O)[C@@H](O[C@H]6[C@H](O)[C@@H](O)[C@@H](O[C@H]7[C@H](O)[C@@H](O)[C@@H](O[C@H]8[C@H](O)[C@@H](O)[C@@H](O[C@H]1[C@H](O)[C@H]2O)O[C@@H]8CO)O[C@@H]7CO)O[C@@H]6CO)O[C@@H]5CO)O[C@@H]4CO)O[C@@H]3CO | -0.604 |
| NC(=O)c1ccccc1O | 0.256 |
| C=C[C@H]1CN2CC[C@H]1C[C@@H]2[C@@H](O)c1ccnc2ccc(OC)cc12 | 0.899 |
| O=C(O)c1ccc(S(=O)(=O)N(Cl)Cl)cc1 | 3.23 |
| COc1ccc(C(Cl)=C(c2ccc(OC)cc2)c2ccc(OC)cc2)cc1 | 1.19 |
| CCOc1ccccc1C(N)=O | -0.353 |
